Pf growth 96h: P. falciparum growth inhibition at 96 hours. Potency, µM (titrated, usually from 28.7 µM), inactives show at the top dose activity change, negative = inhibition, hits mostly inhibitors. 6.9% of 320,000 active. P. falciparum luciferase reporter growth, 96 h. AID 504834; also: % is scaled to controls: 0 for no effect and ±100 for the full control effect
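Delayed-death screen, second-generation endpoint: infected erythrocytes, 2% hematocrit, 0.05% parasitemia final; 96 hours at 37 C, 5% CO2; luciferase detection reagent; luminescence decrease equals reduced growth.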
Pf growth 48h: P. falciparum growth inhibition at 48 hours (one generation); Potency, µM (highest dose often 28.7 µM), for inactives: top-dose activity change, negative = inhibition, most hits filed as inhibitors; AID 504832; 5.9% of 310,000 active; P. falciparum luciferase growth in erythrocytes, 48 h; also: % is scaled to controls: 0 for no effect and ±100 for the full control effect
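First compound was added to culture medium, then infected red cells at 0.1% parasitemia and 2% hematocrit (final). After incubation at 37 C under 5% CO2, luciferase detection reagent was dispensed and light output recorded.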
AMA1 RON2 block: inhibitors of Plasmodium falciparum AMA1-RON2 interaction; 0.2% of 360,000 active; AlphaScreen AMA1-biotinylated RON2 peptide binding; Potency, µM (titrated, usually from 58.2 µM), without a hit: at the top dose activity change, negative = inhibition, most hits filed as inhibitors;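 also: 0% = vehicle wells and -100% = peptide control; nearly all actives have a fitted effect of over 45% in size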
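AMA1 (3D7) with his tag at 25 nM final met compounds first, then biotinylated RON2 peptide at 25 nM; detection used donor plus acceptor beads, 10 µg/mL apiece, read by AlphaScreen after 30 min at room temperature.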
SARS PLpro yeast: SARS-CoV PLP inhibition in yeast | AID 485353 | Potency, µM (series often up to 32.9 µM), for inactives: top-dose activity, positive = growth rescue, hits mostly activators | 0.19% of 330,000 active | S. cerevisiae expressing SARS-CoV PLpro, growth rescue; calls by dose curve; also: 0% is about no effect; nearly all actives have a fitted effect of over 55% in size
HCV inhibitor: HCV inhibition. Huh7.5.1 HCVcc-Cre infection, luciferase reporter, 44 h. Potency, µM (doses to about 41.8 µM), for the others: top-dose activity change, negative = inhibition, hits mostly inhibitors. 3.4% of 340,000 active. AID 651820; also: % is scaled to controls: 0 for no effect and ±100 for the full control effect
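Seed cells (1,000/well) for 4 h; treat with compound and infect with HCVcc-Cre, moi about 0.5. Incubate 44 h, then detect luciferase activity.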
NS1 inh: inhibitors of influenza NS1 protein function | AID 2326 | Potency, µM (top dose mostly 46.1 µM), for inactives: at the highest dose activity, positive = more growth | 0.4% of 270,000 active; calls by dose curve; also: actives are rising curves; nearly all actives have a fitted effect of over 50% in size
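S. cerevisiae expressing influenza A NS1, grown in glucose, washed, then diluted 1:100 into pH 6.0 -URA galactose medium with 23 nl compound. Growth recovery read as OD600; NS1-free strain serves as control.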
An asterisk follows results filed as active; ? = inconclusive; nt = no result shown; [ ] = dose if it differs, or a comment. The list is not random: actives were taken first. Their share in the collection is about 12%. Unless noted, calls follow the shape of the dose curve; as a rule, active = well fitted curve in the direction sought with a large enough effect; inconclusive = small, poorly fitted or top-dose-only effect, or another doubt; inactive = no such curve, though single readings can be large; an effect the other way counts as inactive or inconclusive. Potency is read from the fitted curve at half-maximal effect.

SMILES	Pf growth 96h	Pf growth 48h	AMA1 RON2 block	SARS PLpro yeast	HCV inhibitor	NS1 inh
Cc1ccc(S(=O)(=O)N2Cc3ccccc3CC2C(=O)Nc2ccc3c(c2)OCO3)cc1 (configuration not stated)	nt	-27%	-14%	6%	?	-4%
CC(C)c1ccc(OCc2ccc(C(=O)N(C)C)o2)cc1	37%	1%[0.00184 µM]	16%	-6%	-8%	-34%
O=C(CNc1ccc(Br)cc1)Nc1ccc(S(=O)(=O)N2CCCC2)cc1	12µM*	9.3µM*	-3%[11.6 µM]	1%	-22%	nt
C#CCOCCOCCOCCNc1nc(N2CCN(C(=O)[C@H]([C@@H](C)O)n3cc(CCCCN)nn3)CC2)nc(N2CCN(C(=O)[C@H]([C@@H](C)CC)n3cc(CCCN=C(N)N)nn3)CC2)n1	4.7µM*	?	-6%	5%	38%	12%
Cc1ccccc1Cn1c(=N)n(CC(=O)c2ccco2)c2ccccc21	15µM*	?	0%	6%	?	?
Cc1ccc(S(=O)(=O)N2CCOC23CCN(C(=O)C(=O)NCc2ccccc2)CC3)cc1	?	-26%	2%	-2%	-2%	nt
COCCN1C[C@@H](CO)O[C@@H](n2cnc3c(NCc4ccco4)ncnc32)C1	nt	nt	8%	nt	nt	nt
CCc1c(C)nc2ncnn2c1N1CCC(C(=O)Nc2ccc(C)cc2)CC1	12µM*	?	9%	-3%	?	-7%
CC(C)CC(=O)Nc1ccc(C(=O)COC(=O)C2CCC2)cc1	-10%	2%	15%	3%	11%	12%
CCOc1ccc(N2C(=O)CC(N(C)Cc3ccccc3)C2=O)cc1 (configuration not stated)	9%	-9%	10%	-126%	19%	-81%
COc1ccc(CC2=CC(=O)c3ccccc3C2=O)cc1	6%	?	?	-23%	22µM*	-117%
N#Cc1ccc2c(c1)C[C@]1(c3ccsc3)Oc3c(c(=O)oc4ccccc34)C2O1	?	?	nt	-4%[6.58 µM]	nt	19%
O=C(NNC(=O)C1CC(c2cccnc2)=NO1)Nc1ccccc1F (configuration not stated)	1%	-15%	77%	0%	18%	nt
COc1ccccc1OCC(=O)Nc1cc(Cl)ccc1Oc1ccccc1	31%	-76%	-12%	0%	35%	-2%
CCN(CC)S(=O)(=O)c1ccc(NC(=O)C(C)N(c2ccc(OC)cc2)S(C)(=O)=O)cc1 (configuration not stated)	nt	-36%	-4%	-4%	10µM*	-15%
CCCn1c(NCc2cccc(OC)c2OC)nc2ccccc21	3%	?	-9%	-2%	?	-2%
COc1ccc(S(=O)(=O)NCC2CCCO2)cc1NC(=O)c1ccc(Cl)cc1 (configuration not stated)	1%	-7%	-6%	2%	18%	nt
CCNC(=O)CC1C(=O)N(CC)C(=S)N1NC(=O)c1ccccc1 (configuration not stated)	?	-2%	58%	1%	14%	0%
CC(C)(C)C(=O)CSc1ccc(S(=O)(=O)N2CCN(Cc3ccccc3)CC2)cn1	?	?	-8%	-2%	-10%	nt
CCN1CCN(C(=O)C2CCN(c3nnc(C)c4c(C)n(-c5ccc(C)cc5)nc34)CC2)CC1	?	?	0%	6%	8.9µM*	-8%
CC(C)[C@H](NC(=O)c1c(F)cccc1F)C(=O)Nc1cccc(Br)c1	-10%	-9%	-13%	0%	-10%	3%
Nc1c(-c2ccccc2)c(CSc2nc3ccccc3[nH]2)nn1-c1ccc(Cl)cc1	?	-33%	-1%	-8%	11µM*	?
COCCn1nnnc1C(C(C)C)N(Cc1cccnc1)Cc1ccccc1Cl (configuration not stated)	0%	10µM*	3%	1%	?	-24%
O=c1[nH]c2ccccc2cc1CN(Cc1ccco1)S(=O)(=O)c1ccccc1	8%	-2%	-5%	-2%	-10%	14%
O=C(NCc1ccccc1Cl)c1ccc(CSc2nc3ccncc3[nH]2)cc1	?	12µM*	-10%	0%	-5%	10%
CCN(CC)CCNC(=S)Nc1ccc2nc(N3CCN(C)CC3)cc(C)c2c1	-4%	10µM*	4%	1%	?	6%

Screens as filed in PubChem.
